The source made the active and inactive calls.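 How the source made its calls: active means thallium flux through the channel raised or lowered by more than 3 SD from vehicle-only wells, actives on both sides; inactive means the rest.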
Assays:
Test in all cases: BK channel mutant inhibitors and activators – cell-based, U2OS BacMam, thallium flux, beta subunits, selectivity assay, profiling panel (AID 1259406);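 further: initial slope of Thallos dye fluorescence rise after thallium is added; log ratio against the mean of 0.3% DMSO vehicle wells on the same plate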
[1] = test system: F380Y; conditions: U2OS BacMam BK variants, at 30 µM
[2] = test system: F380Y/beta1; conditions: U2OS BacMam BK variants, at 30 µM
[3] = test system: F380Y/beta2Delta; conditions: U2OS BacMam BK variants, at 30 µM
[4] = test system: F380Y/beta4; conditions: U2OS BacMam BK variants, at 30 µM
[5] = target: Calcium-activated potassium channel subunit alpha-1 (Homo sapiens) + Leucine-rich repeat-containing protein 26 (Homo sapiens) (UniProt Q12791+Q2I0M4); conditions: U2OS BacMam BK variants, F380Y/Slo1WT/gamma1, at 30 µM
[6] = test system: R275C; conditions: U2OS BacMam BK variants, at 30 µM
[7] = test system: R275C/beta1; conditions: U2OS BacMam BK variants, at 30 µM
[8] = test system: R275C/beta2Delta; conditions: U2OS BacMam BK variants, at 30 µM
[9] = test system: R275C/beta4; conditions: U2OS BacMam BK variants, at 30 µM
[10] = test system: R275C/Slo1WT/beta2; conditions: U2OS BacMam BK variants, at 30 µM

Measured: log fold change Tl+ flux

Chain of Calcium-activated potassium channel subunit alpha-1 (Homo sapiens) + Leucine-rich repeat-containing protein 26 (Homo sapiens) (Q2I0M4 whole entry, looked up, one chain of several): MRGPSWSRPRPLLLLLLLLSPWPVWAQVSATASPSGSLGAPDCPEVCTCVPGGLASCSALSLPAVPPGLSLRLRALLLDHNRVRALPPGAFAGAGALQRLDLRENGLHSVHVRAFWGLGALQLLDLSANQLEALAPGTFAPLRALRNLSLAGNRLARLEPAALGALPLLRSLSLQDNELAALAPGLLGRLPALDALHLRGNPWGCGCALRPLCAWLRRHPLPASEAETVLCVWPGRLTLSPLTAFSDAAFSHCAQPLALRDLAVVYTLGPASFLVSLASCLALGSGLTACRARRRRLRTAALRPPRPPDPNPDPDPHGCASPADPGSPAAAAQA

O=S(=O)(CCN1CCN(Cc2ccccc2)CC1)c1ccc(F)cc1
inactive: [1] -0.000988 | [2] 0.0135 | [3] 0.0237 | [4] 0.0241 | [5] 0.000113 | [6] 0.0486 | [7] 0.0249 | [8] 0.00728 | [9] 0.0441 | [10] -0.0289

O=C(O)C(Cc1ccccc1[N+](=O)[O-])=NNc1ccccc1
inactive: [1] 0.0136 | [2] 0.0239 | [3] 0.0162 | [4] 0.0888 | [5] 0.0895 | [6] 0.0387 | [7] 0.0681 | [8] 0.0201 | [9] 0.0231 | [10] 0.00699

O=S(=O)(NCc1ccc2c(c1)CCO2)c1cccs1
inactive: [1] -0.0321 | [2] -0.0222 | [3] -0.0113 | [4] -0.00792 | [5] -0.0976 | [6] -0.0104 | [7] -0.072 | [8] -0.0692 | [9] -0.0665 | [10] -0.0508

COc1ccc(C(C)=NO)cc1CN1CCCC1
inactive: [1] 0.00748 | [2] 0.0291 | [3] 0.0236 | [4] 0.062 | [5] 0.0507 | [6] 0.0203 | [7] 0.0511 | [8] -0.0181 | [9] -0.0237 | [10] 0.0863

N#CC(NCc1ccccc1Cl)=C(C#N)NCc1c(F)cccc1Cl
inactive: [1] -0.0652 | [2] -0.0209 | [3] -0.0204 | [8] -0.0733 | [10] 0.00197
active: [4] -0.171 | [5] -0.129 | [6] -0.2 | [7] -0.262 | [9] -0.185

COc1cc(NC(=S)Nc2cccc(C)n2)c(OC)cc1Cl
inactive: [1] 0.00134 | [2] -0.00183 | [3] 0.043 | [4] 0.0519 | [5] -0.00641 | [6] 0.00398 | [7] -0.033 | [8] 0.0321 | [9] -0.0698 | [10] -0.00284

O=C(Cn1ccc(C(F)(F)F)n1)c1ccc(Cl)cc1
inactive: [1] 0.0102 | [2] 0.0189 | [3] -0.0159 | [4] 0.0229 | [5] -0.00441 | [6] 0.00925 | [7] 0.0122 | [8] -0.0132 | [9] 0.0276 | [10] 0.0269

Cc1[nH]n(-c2c(Cl)cc(C(F)(F)F)cc2Cl)c(=O)c1N=Nc1ccccc1
inactive: [1] 0.0138 | [2] 0.00301 | [3] 0.00886 | [4] 0.0101 | [5] -0.0146 | [6] -0.0246 | [7] 0.00755 | [8] 0.0171 | [9] -0.0209 | [10] -0.029

O=C1c2cccc3c(Sc4ccccc4)ccc(c23)C(=O)N1CCc1ccccn1
inactive: [1] 0.00854 | [2] -0.00319 | [3] -0.0137 | [4] 0.0446 | [5] 0.0111 | [6] -0.0274 | [7] -0.0207 | [8] 0.02 | [9] -0.00592 | [10] 0.0318

N#CC(=Cc1cccs1)C(N)=O
inactive: [1] 0.0135 | [2] 0.00229 | [3] 0.0332 | [4] -0.0391 | [5] -0.00699 | [6] 0.00755 | [7] -0.00113 | [8] 0.0185 | [9] 0.00837 | [10] -0.0032

NC(C=Cc1cc(C(F)(F)F)cc(C(F)(F)F)c1)=NOC(=O)c1c(F)cccc1F
inactive: [1] -0.0565 | [2] 0.0127 | [3] -0.0278 | [4] -0.0864 | [5] -0.0341 | [6] -0.0159 | [7] -0.0569 | [8] -0.0168 | [9] 0.0381 | [10] 0.0436

CCOC(=O)c1sc(SC)nc1N
inactive: [1] -0.000489 | [2] -0.00635 | [3] 0.00305 | [4] 0.00634 | [5] -0.00935 | [7] -0.00543 | [8] -0.0273 | [9] -0.000536 | [10] 0.0235
active: [6] 0.0886

CCOC(=O)CN(C=NC#N)c1ccc(OC)cc1
inactive: [1] -0.0235 | [2] 0.0113 | [3] -0.0114 | [4] 0.0329 | [5] 0.0663 | [6] 0.0146 | [7] -0.0574 | [8] -0.0152 | [9] -0.00948 | [10] 0.0303

O=c1n(-c2ccccc2)c(=O)n2n1C1CCC2C1
inactive: [1] -0.0367 | [2] -0.0272 | [3] -0.00637 | [4] 0.0475 | [5] -0.00381 | [6] 0.0483 | [7] 0.0201 | [8] 0.00605 | [9] -0.0283 | [10] 0.0498

CSc1nc(N)nc(-c2cccs2)n1
inactive: [1] 0.02 | [2] 0.0489 | [3] 0.0165 | [4] 0.0265 | [5] 0.0393 | [6] -0.0182 | [7] 0.00143 | [8] 0.042 | [9] 0.0144 | [10] 0.0475

O=C(NCC1CC1)c1ccccc1NS(=O)(=O)c1cccc2nonc12
inactive: [1] 0.0757 | [2] 0.0238 | [3] 0.0491 | [4] 0.0071 | [5] -0.00954 | [6] 1.3e-05 | [7] 0.0417 | [8] 0.0268 | [9] 0.0533 | [10] 0.0216

Cc1nn(C)c2ncc(C(N)=O)c(Oc3ccc(Cl)cc3)c12
inactive: [1] -0.00628 | [2] -0.0132 | [3] 0.0115 | [4] 0.049 | [5] 0.0214 | [6] -0.017 | [7] 0.00427 | [8] 0.0253 | [9] -0.0279 | [10] -0.0474

O=C(NC(=O)C12CC3CC(CC(C3)C1)C2)Nc1ccc(Cl)cc1
inactive: [1] 0.00432 | [2] -0.0267 | [3] -0.0384 | [4] -0.0415 | [5] 0.0168 | [6] -0.00652 | [7] -0.0129 | [8] -0.0163 | [9] 0.0337 | [10] -0.0195

C1=CC=CC(C2C=CC=CC=C2)C=C1
inactive: [1] 0.0519 | [2] 0.0343 | [3] -0.0453 | [4] 0.0315 | [5] -0.0568 | [6] -0.00176 | [7] -0.00852 | [8] -0.000831 | [9] 0.0377 | [10] -0.0164

NC(=NNC(=O)c1cccnc1)c1ccncc1
inactive: [1] 0.0309 | [2] -0.00892 | [3] 0.0142 | [4] 0.00925 | [5] -0.00474 | [6] -0.039 | [7] 0.0056 | [8] 0.00736 | [9] 0.00943 | [10] -0.0381

Cc1nn(Cc2nnn(CC(=O)NN=Cc3ccc(Cl)cc3)n2)c(C)c1Br
inactive: [1] 0.0697 | [2] 0.0216 | [3] 0.00259 | [4] -0.0438 | [5] 0.0569 | [6] 0.0224 | [7] -0.0427 | [8] -0.045 | [9] 0.011 | [10] 0.0426

CCCCCc1c(C)nc(-c2ccccn2)[nH]c1=O
inactive: [1] -0.0547 | [2] -0.0236 | [3] -0.0415 | [4] -0.0388 | [5] -0.0142 | [6] 0.00744 | [7] 0.00404 | [8] 0.0392 | [9] 0.0188 | [10] -0.0181

COc1ccc(CNCc2cc(OC)c(OC)c(OC)c2)cc1
inactive: [1] -0.0783 | [2] 0.0429 | [3] -0.0785 | [5] -0.099 | [6] -0.0423 | [7] 0.0356 | [9] -0.0177
active: [4] -0.1 | [8] -0.0892 | [10] -0.102

O=C(Nc1ccc(-n2ccc(C(F)(F)F)n2)cc1)C1=Cc2cc(Cl)ccc2OC1
inactive: [1] 0.0274 | [2] -0.019 | [3] 0.0253 | [4] -0.0159 | [5] -0.106 | [6] -0.0271 | [7] -0.0315 | [8] 0.035 | [9] -0.0139 | [10] -0.0341

Cc1cc2c(cc1C)CSC(c1ccco1)SC2
inactive: [1] -0.0256 | [2] 0.0185 | [3] 0.0283 | [4] -0.0391 | [5] 0.00632 | [6] -0.00435 | [7] 0.035 | [8] 0.055 | [9] 0.0187 | [10] -0.0173

COC(=O)c1cnn(C(=O)Nc2c(C)cccc2C)c1C(OC)OC
inactive: [1] -0.0549 | [2] -0.00196 | [3] -0.0264 | [4] -0.029 | [5] 0.033 | [6] 0.02 | [7] -0.0504 | [8] -0.0443 | [9] 0.00703 | [10] 0.00968

CS(=O)(=O)NNc1c(Cl)cc(Cl)cc1Cl
inactive: [1] 0.00053 | [2] -0.000501 | [3] -0.00312 | [4] 0.0402 | [5] 0.016 | [6] 0.0374 | [7] -0.0143 | [8] 0.00102 | [9] 0.0275 | [10] 0.0607
